PubChem BioAssay AID1734 (Vanderbilt High Throughput Screening Facility, 2009)
Activity calls are given as the source filed them. The rule behind the calls is not given here.

Tests used:
[1] = KCC2 and NKCC1 inhibition by rubidium flux, cell-based, NKCC1 counter-screen (AID 1734); details: KCC2-expressing cells, NKCC1 counter-screen
[2] = biological target: Solute carrier family 12 member 5 (Homo sapiens) (UniProt Q9H2X9); assay: as above; details: KCC2-expressing cells
Sequence of Solute carrier family 12 member 5 (Homo sapiens) (Q9H2X9 whole entry, looked up): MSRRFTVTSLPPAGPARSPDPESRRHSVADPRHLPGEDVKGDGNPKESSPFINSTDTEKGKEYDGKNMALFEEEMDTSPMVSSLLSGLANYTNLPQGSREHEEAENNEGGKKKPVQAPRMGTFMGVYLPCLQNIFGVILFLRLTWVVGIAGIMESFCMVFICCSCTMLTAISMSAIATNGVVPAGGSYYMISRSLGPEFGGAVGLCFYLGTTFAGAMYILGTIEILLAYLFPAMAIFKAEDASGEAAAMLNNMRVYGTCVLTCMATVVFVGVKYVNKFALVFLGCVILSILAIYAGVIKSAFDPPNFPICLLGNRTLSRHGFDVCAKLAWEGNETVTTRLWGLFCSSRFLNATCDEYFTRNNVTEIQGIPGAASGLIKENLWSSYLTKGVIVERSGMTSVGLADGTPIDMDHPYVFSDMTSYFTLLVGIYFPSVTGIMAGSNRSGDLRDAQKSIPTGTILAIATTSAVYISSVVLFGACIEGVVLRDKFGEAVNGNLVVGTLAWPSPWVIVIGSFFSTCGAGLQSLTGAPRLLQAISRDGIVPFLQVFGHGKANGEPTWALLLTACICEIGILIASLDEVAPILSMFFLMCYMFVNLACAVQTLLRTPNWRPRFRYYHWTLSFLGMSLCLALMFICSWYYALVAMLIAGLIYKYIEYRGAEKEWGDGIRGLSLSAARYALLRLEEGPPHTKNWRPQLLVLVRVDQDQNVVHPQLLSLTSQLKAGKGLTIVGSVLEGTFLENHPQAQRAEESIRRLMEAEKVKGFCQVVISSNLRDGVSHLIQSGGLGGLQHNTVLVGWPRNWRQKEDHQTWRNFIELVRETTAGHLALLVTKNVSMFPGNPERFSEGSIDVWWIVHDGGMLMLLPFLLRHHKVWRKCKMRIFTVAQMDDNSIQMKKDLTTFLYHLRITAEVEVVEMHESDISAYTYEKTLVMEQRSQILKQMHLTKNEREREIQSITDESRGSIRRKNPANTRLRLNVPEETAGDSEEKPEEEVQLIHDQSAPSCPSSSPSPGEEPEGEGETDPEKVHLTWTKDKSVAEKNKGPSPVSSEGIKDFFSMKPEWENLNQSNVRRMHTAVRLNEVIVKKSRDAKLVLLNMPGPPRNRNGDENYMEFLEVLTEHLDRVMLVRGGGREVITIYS

What does the source list for `CCOc1ccc(Nc2n[nH]c(=S)s2)cc1`?
inhibition ([1]; at 5 µM): 44.9%; inhibition ([1]; at 50 µM): 67.4%; outcome [2]: inactive

For `Cc1ccc(-c2ccc(S(=O)(=O)NCC3CCCO3)cc2)cc1` (centres undefined), which inhibition ([1]; at 5 µM) is on record?
The inhibition was 21.8%.

And the inhibition ([1]; at 50 µM)?
The inhibition was 26.6%.

With `Cc1ccc(Nc2nnc(SCC(=O)c3cc4ccccc4o3)s2)cc1C` as the compound, how does the inhibition ([1]; at 5 µM) read?
Its inhibition is 46.3%.

What about the inhibition ([1]; at 50 µM) of the same compound?
The inhibition was 53.4%.

Which results are given for `O=C(Cn1cnc2c(nnn2Cc2ccccc2)c1=O)c1ccc(Cl)cc1`?
inhibition ([1]; at 5 µM): 25.1%; inhibition ([1]; at 50 µM): 40.6%

What does the source list for `CCOc1ccc(N2C(=O)C3Sc4[nH]c(=O)sc4C(/C=C/c4ccccc4)C3C2=O)cc1` (centres undefined)?
inhibition ([1]; at 5 µM): 67.4%; inhibition ([1]; at 50 µM): 90.8%

For `O=C(NCCOc1ccccc1F)c1ccccc1SCc1ccc(F)cc1`, which inhibition ([1]; at 5 µM) is on record?
Its inhibition is 34.2%.

And the inhibition ([1]; at 50 µM)?
Its inhibition is 45.8%.

Which inhibition ([1]; at 5 µM) does the source give for `CC1Cc2ccccc2N1C(=O)c1ccc(N2CCCC2)c([N+](=O)[O-])c1` (centres undefined) here?
Its inhibition is 22.9%.

What about the inhibition ([1]; at 50 µM) of the same compound?
Its inhibition is 48.5%.

Which inhibition ([1]; at 5 µM) does the source give for `O=C(/C=C/c1ccccc1)Nc1scc(-c2ccccc2)c1C(=O)O` here?
Its inhibition is 25.2%.

And the inhibition ([1]; at 50 µM)?
Its inhibition is 72.8%.

Which results are given for `O=C(Cn1cnc2c(nnn2Cc2ccc(F)cc2)c1=O)N1CCCc2ccccc21`?
inhibition ([1]; at 5 µM): 28.1%; inhibition ([1]; at 50 µM): 27.7%

For `O=C(Cn1cnc2c(nnn2Cc2ccccc2)c1=O)N1CCCc2ccccc21`, which inhibition ([1]; at 5 µM) is on record?
The inhibition was 23.4%.

And the inhibition ([1]; at 50 µM)?
The inhibition was 33.2%.

Which inhibition ([1]; at 5 µM) does the source give for `CN(Cc1ccccc1)S(=O)(=O)c1ccc(Cl)c(C(=O)NCCc2ccccn2)c1` here?
The inhibition was 44.4%.

And the inhibition ([1]; at 50 µM)?
The inhibition was 53.4%.

Which inhibition ([1]; at 5 µM) does the source give for `O=C(O)CCn1c(SCc2cccc3ccccc23)nc2ccccc21` here?
The inhibition was 57.5%.

And the inhibition ([1]; at 50 µM)?
Its inhibition is 80.5%.

Which inhibition ([1]; at 5 µM) does the source give for `Cc1nc(CC(=O)Nc2nc(-c3ccccc3)cs2)cs1` here?
The inhibition was 35.5%.

And the inhibition ([1]; at 50 µM)?
The inhibition was 38.1%.

With `Cc1cnc(NC(=O)CSc2nnc(Cc3ccccc3)o2)s1` as the compound, how does the inhibition ([1]; at 5 µM) read?
The inhibition was 9.9%.

And the inhibition ([1]; at 50 µM)?
Its inhibition is 16.8%.

What does the source list for `O=C(OCC(=O)N1CCN(C(=O)c2ccco2)CC1)c1sc2ccccc2c1Cl`?
inhibition ([1]; at 5 µM): 33.3%; inhibition ([1]; at 50 µM): 55.4%

For `O=C(Nc1ccc(S(=O)(=O)NCc2ccccc2)cc1)c1ccccc1[N+](=O)[O-]`, which inhibition ([1]; at 5 µM) is on record?
The inhibition was 24.2%.

What about the inhibition ([1]; at 50 µM) of the same compound?
The inhibition was 31.2%.

With `CCCn1c(N)c(C(=O)CSc2nnc(Cc3ccccc3)o2)c(=O)n(C)c1=O` as the compound, how does the inhibition ([1]; at 5 µM) read?
The inhibition was 15.4%.

What about the inhibition ([1]; at 50 µM) of the same compound?
Its inhibition is 28.3%.

Which inhibition ([1]; at 5 µM) does the source give for `CCc1ccc(OCCNC(=O)c2ccccc2SCc2ccc(F)cc2)cc1` here?
Its inhibition is 45.3%.

What about the inhibition ([1]; at 50 µM) of the same compound?
Its inhibition is 47.9%.

What about the outcome [2] of the same compound?
The outcome was “inactive”.

With `CC(C)c1onc(C(=O)N2CCN(Cc3ccccc3)CC2)c1[N+](=O)[O-]` as the compound, how does the inhibition ([1]; at 5 µM) read?
Its inhibition is 6.1%.

What about the inhibition ([1]; at 50 µM) of the same compound?
Its inhibition is 15.5%.

Which inhibition ([1]; at 5 µM) does the source give for `Cc1csc(NC(=O)CSc2ccc(-c3ccccc3)nn2)n1` here?
The inhibition was 12.9%.

What about the inhibition ([1]; at 50 µM) of the same compound?
The inhibition was 19.7%.

What does the source list for `O=C(CCS(=O)(=O)Cc1ccccc1)Nc1nc2c(s1)CCCC2`?
inhibition ([1]; at 5 µM): 35.8%; inhibition ([1]; at 50 µM): 37.1%

For `O=C(NCC1CCCN(C(=O)c2cccnc2)C1)c1ccc(-c2ccccc2)cc1` (centres undefined), which inhibition ([1]; at 5 µM) is on record?
The inhibition was 31.2%.

And the inhibition ([1]; at 50 µM)?
The inhibition was 40.3%.

What about the outcome [2] of the same compound?
The outcome was “inactive”.

With `O=S(=O)(NCc1ccccc1)c1ccc(Cl)c(S(=O)(=O)NCc2ccccc2)c1` as the compound, how does the inhibition ([1]; at 5 µM) read?
Its inhibition is 13.5%.

What about the inhibition ([1]; at 50 µM) of the same compound?
Its inhibition is 30.5%.

Which results are given for `Cc1ccc(NC(=O)c2ccccc2NS(=O)(=O)c2ccc(Cl)s2)cc1`?
inhibition ([1]; at 5 µM): 65.1%; inhibition ([1]; at 50 µM): 68.4%; outcome [2]: inactive

Which results are given for `O=C(CN1C(=O)NC2(CCCC2)C1=O)Nc1nc(-c2ccc(F)cc2)cs1`?
inhibition ([1]; at 5 µM): 39.2%; inhibition ([1]; at 50 µM): 43.6%
